CHT PAM: allosteric activators of human choline transporter CHT. Q9GZV3. CHT-expressing cells, membrane potential dye, choline EC20; stronger effect = higher value; LV-AA mutant CHT in HEK293 cells. 310,000 compounds, 0.49% hits. B-score at 10 µM;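 active = initial fluorescence not abnormally high and integrated response B-score, plate-corrected, over 3 SD above library mean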
CHT block: human CHT choline transport inhibition | AID 488975 | 310,000 compounds, 0.86% hits | Q9GZV3 | CHT-expressing cells, membrane potential dye, choline response; stronger effect = lower value | B-score at 10 µM;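 active = B-score over 3 SD under the library average, and starting fluorescence ratio not unusually high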;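 also: choline stimulus applied at its EC90 after an EC20 pre-addition; B-score computed on integrated fluorescence ratio after choline addition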
TMEM16A inh: blocks the mouse calcium-activated chloride channel TMEM16A; Q8BHY3; HEK293 TMEM16A/YFP iodide influx fluorescence, ionomycin; normalized B-score (activity score, 25-100; higher = stronger inhibition) at 10 µM; 310,000 compounds, 1.2% hits;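 active = ratio plate-corrected score three or more library SD toward inhibition, starting fluorescence score within five deviations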;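 also: score derived from kinetic fluorescence span divided by baseline fluorescence per well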
ANO1 activ: activates or potentiates the mouse TMEM16A chloride channel; Q8BHY3; HEK293 TMEM16A/YFP-H148Q/I152L, iodide quench fluorescence; stronger effect = lower value; B-score at 10 µM; 340,000 compounds, 0.3% hits; AID 623877;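 active = fluorescence-ratio B-score plate-corrected deviation score at least 3 library SD below zero, with starting fluorescence score within 5 deviations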;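 also: channel opened by trigger with iodide after compound preincubation; score built on the fluorescence ratio of max minus min over baseline; more negative score means more quench and so TMEM16A activation or potentiation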
PHOSPHO1 block: PHOSPHO1 (human) inhibition; Q8TCT1; inhibition, % at 13.3 µM; recombinant PHOSPHO1, absorbance phosphatase assay; 290,000 compounds, 1.1% hits; in the data active = inhibition above about 60%
HDAC3 inh: inhibitors of human histone deacetylase 3 | 320,000 compounds, 0.15% hits | inhibition, % at 8.3 µM | recombinant HDAC3, fluorogenic peptide/trypsin coupled, fluorescence; in the data active = inhibition above about 26%, passing the limit was not always enough
Target sequence (O15379 whole entry, looked up): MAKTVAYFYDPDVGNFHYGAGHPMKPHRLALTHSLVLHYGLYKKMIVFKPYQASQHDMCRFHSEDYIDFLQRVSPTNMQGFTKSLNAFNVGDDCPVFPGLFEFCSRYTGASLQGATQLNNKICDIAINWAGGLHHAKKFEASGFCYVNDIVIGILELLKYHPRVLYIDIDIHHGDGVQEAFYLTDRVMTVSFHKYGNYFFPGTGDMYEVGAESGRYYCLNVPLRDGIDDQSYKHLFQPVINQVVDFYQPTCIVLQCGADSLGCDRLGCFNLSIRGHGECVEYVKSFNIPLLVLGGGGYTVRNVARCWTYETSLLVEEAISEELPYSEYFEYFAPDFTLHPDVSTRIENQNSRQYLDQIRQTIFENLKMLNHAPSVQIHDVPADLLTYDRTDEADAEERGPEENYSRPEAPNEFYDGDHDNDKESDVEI
TMEM16A reconf: TMEM16A (mouse) chloride channel inhibition, re-confirmation. HEK293 TMEM16A/YFP-H148Q, iodide quench fluorescence; ionomycin added to raise cell calcium. shares compounds with TMEM16A inh. AID 652189. inhibition, % at 10 µM. 2,300 compounds, 39% hits;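 active = mean duplicate percent inhibition, scaled so buffer wells are 0 and the reference blocker 100, over three buffer SD above buffer mean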
HEK293 Ca mobil: counter-screen for TMEM16A inhibitors: effect on calcium mobilization; calcium response (% of ionomycin), % at 10 µM; 2,300 compounds, 2% hits; TMEM16A/YFP HEK293, Fluo4 calcium mobilization; shares compounds with TMEM16A inh;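 active = duplicate-averaged calcium signal over 20% of the ionomycin maximum, relative to buffer baseline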;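 also: each well's signal is peak minus trough fluorescence divided by its pre-addition baseline; 0% = buffer wells and 100% = ionomycin wells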
Parental YFP cnt: acts in parental YFP-HEK293 cells lacking TMEM16A, counter-screen | AID 652233 | iodide YFP quench, ionomycin | YFP ratio F(max-min)/F0 at 10 µM | 2,300 tested, under 10 active | shares compounds with TMEM16A inh;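 active = yellow fluorescent protein signal ratio exceeding the buffer control mean by over 5 SD of those controls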;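 also: ratio is mean of duplicate wells from kinetic YFP trace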
ClC-1 rat inh: selectivity of TMEM16A inhibitors: inhibition of rat ClC-1 chloride channel; shares compounds with TMEM16A inh; CHO ClC-1-YFP, iodide influx fluorescence quench; iodide control reads 0, buffer control 100; ratio percent, % at 10 µM; 2,300 tested, under 10 active;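 active = duplicate-mean ratio percent above the mean of iodide-only control wells, which defines zero, plus 5 of their SD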;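 also: higher percent means stronger block of ClC-1 iodide influx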
Starred values were filed as active, the others as inactive; i = inactive; ? = inconclusive; . = no result given. This is a sample that favours compounds with a hit; in the whole collection about 3.2% have one here.

SMILES	CHT PAM	CHT block	TMEM16A inh	ANO1 activ	PHOSPHO1 block	HDAC3 inh	TMEM16A reconf	HEK293 Ca mobil	Parental YFP cnt	ClC-1 rat inh
COc1ccc(-c2csc(NC(=O)Cc3ccccc3F)n2)cc1OC	i	i	100*	i	19	-5	i	i	-0.84	0
O=C(C[n+]1cccc(CNC(=O)c2ccc(OC(F)F)cc2)c1)Nc1ccc(SC(F)F)cc1	i	i	i	i	-8	3	.	.	.	.
Cc1ccc(NC(=O)CNc2cccc(S(=O)(=O)N3CCCC3)c2)cc1F	i	i	25*	i	.	3	22%*	i	-0.88	-10
Cc1ccccc1C(=O)N=c1c(C#N)cc2c(=O)n3cccc(C)c3nc2n1Cc1ccco1	i	i	i	.	0	-61	.	.	.	.
O=C(NNC(=S)Nc1cccc(C(F)(F)F)c1)c1cccc(Cl)c1	i	i	i	i	7	4	.	.	.	.
O=c1cc(-c2c(F)c(F)c(F)c(F)c2F)oc2ccccc12	i	i	i	i	9	-2	.	.	.	.
COc1cccc(-c2cc(C(=O)Nc3cc(C)on3)no2)c1	i	i	i	i	11	4	i	i	-1	-7
COc1ccc(S(=O)(=O)Nc2ccccc2C(=O)Nc2nc(-c3ccc(F)cc3)cs2)cc1OC	i	i	100*	i	4	.	50%*	i	-1.1	-12
Cc1ccnc(NC(=O)c2ccc(NC(=O)CC3SC(N4CCCC4)=NC3=O)cc2)c1 (centres undefined)	i	i	i	i	.	2	.	.	.	.
O=c1[nH]c2cc3c(cc2cc1CN(CCCO)C(=S)NCc1ccco1)OCO3	i	i	i	i	17	-1	.	.	.	.
O=S(=O)(c1ccc2ccccc2c1)N1CCC(c2nc(-c3ccncc3)no2)CC1	i	i	100*	i	-1	-3	17%*	i	-0.93	-6
CC(Oc1ccccc1)C(=O)Nc1ccc(C(N)=O)cc1 (centres undefined)	i	i	i	i	10	5	.	.	.	.
CC1Cc2cc(S(=O)(=O)N3CCCCC3)ccc2N1C(=O)C1CCC1 (centres undefined)	i	i	i	i	43	-1	.	.	.	.
Cc1ccc(Nc2nc(C(=O)N3CCC(C(=O)N4CCN(C)CC4)CC3)cs2)cc1	i	i	i	i	17	6	.	.	.	.
O=c1c2c([nH]c3ccccc13)CCCCCC2	i	i	25*	i	7	2	i	i	-1.1	-14
CCCCOCCCNc1ncnc2c1[nH]c1ccccc12	i	i	100*	i	3	2	56%*	i	-0.8	-29
COc1ccc(CCC(=O)NNC(=O)c2cccs2)cc1	.	.	.	i	.	-6	.	.	.	.
N#CCSc1nnc(COc2cccc3ccccc23)n1-c1ccccc1	i	i	25*	i	37	2	i	i	-1	-13
C[C@H](O)C(=O)C1=Nc2c(nc(N)[nH]c2=O)NC1	i	i	i	i	.	-24	37%*	89%*	-0.53	-2
CC(C)[C@H](NC(=O)c1c(F)cccc1F)C(=O)OCC(=O)NC(=O)NC1CCCC1	i	i	i	i	46	-6	.	.	.	.
O=c1[nH]c2ccccc2nc1/C=C/c1ccc(F)cc1	i	i	i	i	50	4	i	i	-1.1	23
O=C(COC(=O)Cc1c(Cl)cccc1Cl)Nc1ccccc1-c1ccccc1	i	i	25*	i	-4	?	i	i	-1	-6
CCCCCc1nc2c(=O)n(C)c3ccccc3c2o1	i	i	i	i	-11	5	.	.	.	.
O=C(COc1ccc(Nc2ccccc2)cc1)Nc1ccncc1	i	i	100*	i	.	2	18%*	i	-0.93	-15
COc1ccc(CC2(CO)CCN(Cc3cnc(-c4ccccc4C)nc3)CC2)cc1	i	i	25*	i	-17	.	i	i	-1	-9
SMILES	CHT PAM	CHT block	TMEM16A inh	ANO1 activ	PHOSPHO1 block	HDAC3 inh	TMEM16A reconf	HEK293 Ca mobil	Parental YFP cnt	ClC-1 rat inh
COc1ccc(-c2nc(-c3ccncc3)no2)c(OC)c1	i	i	i	i	49	3	.	.	.	.
O=C(Nc1ccccc1)N1CCN(Cc2ccc3c(c2)OCO3)CC1	i	i	100*	i	-7	1	i	i	-1.2	2
COc1cc(OC)cc(-c2ncc3ccccn23)c1	i	i	100*	i	-1	-7	i	i	-1	-8
Cc1ccc(C)c(S(=O)(=O)C(C#N)c2nc3ccccc3nc2N2CCCC2)c1 (centres undefined)	i	i	i	i	72*	-9	i	i	-0.73	-8
CC(C)(Oc1ccc(Cl)cc1)C(=O)OCn1nnc2ccccc2c1=O	i	i	100*	i	-18	2	i	32%*	-1.1	-1
Cc1nn(-c2ccccc2)c(C)c1/C=N\N1CCN(c2ccc(Cl)cc2)CC1	i	i	25*	i	12	2	i	i	-1.1	-10
CCNC(=O)COC(=O)C1CCC(=O)N(c2ccc(OC)cc2)C1c1ccc(OC)cc1 (centres undefined)	i	i	i	i	4	-6	.	.	.	.
O=C(Nc1cccc(C(F)(F)F)c1)c1cc[n+]([O-])cc1	i	i	100*	i	31	0	i	i	-1.2	-9
CC(C)(C)NC1=CC(=O)OC12CCCCC2	i	i	i	i	1	-8	i	i	-0.9	0
CCC(C(=O)N1CCN(C(=O)c2ccco2)CC1)c1ccccc1 (centres undefined)	i	i	100*	i	18	0	i	i	-0.97	-22
Cc1ccc(Cl)cc1N1CCN(C(=O)c2cc3c(=O)[nH]c4ccccc4c3n2C)CC1	i	i	25*	i	0	-5	38%*	i	-0.97	-32
CCN(CC)S(=O)(=O)c1cc(C(=O)Nc2cccnc2)ccc1Cl	i	i	i	i	3	2	.	.	.	.
